# Assay results published in PubChem BioAssay AID743468 (Broad Institute, 2014).
# This is one part of the list. Calls of active or inactive are those of the source.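 How the source made its calls: active means fitted curve reaching a 40% PDK4 expression rise at or below the top valid tested dose; inconclusive means no clear call, values can overlap the other calls; inactive means the rest, including shifts the wrong way.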
# Test: change in PGC-1a target gene PDK4 expression, dose response, C2C12 myotubes, RT-qPCR, cherry-pick (AID 743468)
smiles,measurement,value
N#Cc1ccc(-c2ccc(C3[C@@H]4CN(S(=O)(=O)c5ccc(F)cc5)C[C@H]3N4)cc2)cc1 (stereo partly specified),outcome,inactive
